Shown is part of a subset that was picked to be rich in hits.
PDI turbidity = inhibitors of human protein disulfide isomerase; P07237; PDI insulin aggregation turbidity, A650, 90 min; inhibition, % at 10 µM; 350,000 compounds, 0.052% hits; AID 588391;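 active = mean inhibition across replicates of 30% or more, whatever share of single replicates reach that level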
Target sequence (P07237 whole entry, looked up): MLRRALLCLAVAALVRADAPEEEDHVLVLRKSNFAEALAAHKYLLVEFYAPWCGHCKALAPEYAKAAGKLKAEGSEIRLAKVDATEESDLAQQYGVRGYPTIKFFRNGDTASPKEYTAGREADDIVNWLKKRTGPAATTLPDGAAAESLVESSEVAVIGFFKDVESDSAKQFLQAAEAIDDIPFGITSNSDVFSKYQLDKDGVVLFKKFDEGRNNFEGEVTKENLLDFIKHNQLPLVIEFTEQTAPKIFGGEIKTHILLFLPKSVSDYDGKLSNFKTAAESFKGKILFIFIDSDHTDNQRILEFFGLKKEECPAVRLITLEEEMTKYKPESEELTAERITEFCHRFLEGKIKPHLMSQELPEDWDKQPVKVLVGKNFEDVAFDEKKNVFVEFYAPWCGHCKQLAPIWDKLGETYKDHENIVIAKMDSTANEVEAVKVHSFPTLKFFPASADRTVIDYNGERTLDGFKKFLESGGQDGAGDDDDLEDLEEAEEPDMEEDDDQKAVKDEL
PglD inh = PglD (C. jejuni) enzyme inhibition | 360,000 compounds, 0.098% hits | purified PglD enzyme, DTNB colorimetric CoA detection | inhibition, % at 12.5 µM; in the data active = inhibition above about 16%, passing the limit was not always enough
ERp5 inh = ERp5 (human) disulfide isomerase inhibition | 350,000 compounds, 0.05% hits | inhibition, % at 9.99 µM | AID 651711 | ERp5 insulin aggregation, absorbance 650 nm, 90 min | Q15084;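 active = mean replicate inhibition above about 25%, with every replicate also reaching it, limit read from the data, passing the limit was not always enough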
ALR H2O2 inh = human ALR oxidase inhibition via reduced H2O2 | inhibition, % (test concentration not listed) | purified ALR, DTT oxidation, H2O2 HRP-luminol luminescence | AID 485317 | P55789 | 290,000 compounds, 3.8% hits;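 active = mean replicate inhibition above about 79%, with every replicate also reaching it, limit read from the data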
ARNT-TACC3 inh = disruptors of human ARNT/TACC3 interaction. Q9Y6A5. AlphaScreen His-ARNT PAS-B/GST-TACC3 binding, luminescence; TACC3 fragment carries E629A point mutation. inhibition, % at 9.99 µM. 390,000 compounds, 0.66% hits;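 active = mean inhibition of replicates at least 50% and at least half of replicates each reaching 50%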;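 note: 0% = complete ARNT plus TACC3 wells and 100% = ARNT alone without TACC3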
NRP1-CendR mod = NRP-1/CendR interaction modulation | FAM-RPARPAR peptide binding to NRP-1, fluorescence polarization | inhibition, % at 25 µM | 360,000 compounds, 0.85% hits;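 active = inhibition or corrected inhibition above about 18%, plus a signal ratio from 0.5 to 1.5, limit read from the data, passing the limit was not always enough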
The depositor's hits bear a star; . = no result shown.

SMILES | PDI turbidity | PglD inh | ERp5 inh | ALR H2O2 inh | ARNT-TACC3 inh | NRP1-CendR mod
COc1ccc(-n2c(-c3ccco3)n[nH]c2=S)cc1 | -2 | -2 | . | 95* | -7 | -7
Cc1nc(S/C(=C/c2ccc(-c3ccc(Cl)cc3)o2)C(=O)O)n[nH]1 | -9 | -3 | . | 24 | . | 36*
CC1(C)CC(=O)c2cc(C(=O)NNc3ccccc3)c(=O)n(-c3ccccc3)c2C1 | 1 | . | -3 | 98* | -2 | -6
C[C@@H]1CN([C@H](C)CO)C(=O)c2cccc(NC(=O)c3nc4ccccc4s3)c2O[C@H]1CN(C)S(=O)(=O)c1cccs1 | . | -3 | -1 | . | -2 | .
Cc1ccc(NC2c3ncccc3C(=O)N2C2CCCCC2)cc1 (stereo unspecified) | 0 | . | . | 96* | 10 | 6
Nc1ccc(OCCCc2c(N)nc(N)nc2N)cc1 | 2 | -2 | -2 | 99* | 3 | 7
COc1ccc(Nc2c3c(nc4ccccc24)CCC3)c(OC)c1 | 3 | 1 | -1 | 99* | 9 | 3
COc1ccc(-c2nn(-c3ccccc3)cc2C(=O)NC(=S)NNC(=O)c2ccncc2)cc1 | 2 | 3 | -7 | 4 | 46* | -1
CN(C)c1ccc(/C=C(\NC(=O)c2ccccc2)C(=O)NCCCN2CCOCC2)cc1 | 5 | 0 | 7 | 98* | 6 | -3
O=[N+]([O-])c1ccccc1C=NNc1ccccc1 | 6 | -4 | 2 | . | 14 | 2
CSC1=NSC2=NC(=O)/C(=C/c3coc4ccccc4c3=O)C(=N)N12 | 5 | . | 13 | 98* | 26 | 132
Cn1c(SCC(=O)NCc2ccc3c(c2)OCO3)nc2c(c1=O)SCC2 | -5 | 0 | -1 | 47 | 0 | 8
O=C(Nc1ccccc1N1CCOCC1)[C@@H]1O[C@H](CO)[C@H](O)[C@H](O)[C@H]1O | 1 | 16 | 0 | . | . | 32*
O=C1CSC(c2cn(-c3ccccc3)nc2-c2ccccc2)N1Cc1ccco1 (stereo unspecified) | -1 | -6 | . | 1 | 6 | -1
COc1ccc(NC(=O)Nc2ccc3c(c2)[C@@H]2C[C@H](CC(=O)NC4CCCCC4)O[C@H](CO)[C@@H]2O3)cc1 | . | -1 | -1 | . | -8 | .
O=C(NCc1cccs1)c1cc(-c2ccccc2)nn1CC1CC(c2cccc([N+](=O)[O-])c2)=NO1 (stereo unspecified) | -7 | -7 | 9 | -11 | 8 | 30*
Nc1ccc2nc(-c3cccs3)[nH]c2c1 | 13 | 3 | 0 | 99* | 12 | -2
Oc1ccc(N=Cc2ccc(O)c(O)c2)cc1 | 15 | . | . | 99* | 9 | 14
Cc1oc2c(C)c3oc(=O)c(CCC(=O)O)c(C)c3cc2c1-c1ccccc1 | -2 | 5 | 4 | 10 | 26* | -79
Cc1ccccc1S(=O)(=O)N1CC(=O)N2[C@H](CO)[C@@H](c3ccc(C#CC4CC4)cc3)[C@@H]2C1 | . | . | -1 | . | . | .
CCNC(=S)Nc1ccc(N2CCCCC2)cc1 | 4 | . | -4 | 99* | 3 | 3
O=C(C1CCCN(Cc2ccc(Br)cc2)C1)N1CCCCC1 (stereo unspecified) | 7 | -1 | 3 | 90* | -1 | 1
O=C(CN1CCCCCCC1)Nc1ccc(Cl)cc1Cl | 11 | . | -3 | -4 | 16 | 4
Cc1ccc2nc(-c3ccccc3)cn2c1 | 14 | 8 | . | 38 | -5 | -9
C[C@H](CO)N1C[C@H](C)[C@H](CN(C)C(=O)c2ccccc2)OCCCC[C@H](C)Oc2ccc(NC(=O)Nc3ccccc3)cc2C1=O | . | -2 | -2 | . | -3 | .
SMILES | PDI turbidity | PglD inh | ERp5 inh | ALR H2O2 inh | ARNT-TACC3 inh | NRP1-CendR mod
C=CCSc1nnc(-c2ccccc2N=Cc2c(C)[nH]n(-c3ccccc3)c2=O)c(=O)[nH]1 | 24 | -2 | . | 97* | 4 | -2
COc1cccc(-n2c(SC3CCOC3=O)nc3ccccc3c2=O)c1 (stereo unspecified) | -3 | 6 | . | 95* | 2 | 6
COc1cccc(CNc2nccs2)c1O | 4 | 4 | 3 | 88* | 4 | 7
COc1ccc(S(=O)(=O)N2CCN(Cc3cccc([N+](=O)[O-])c3)CC2)cc1 | -5 | -3 | . | . | 3 | 20*
COc1ccc(N2C(=O)CC(Sc3n[nH]c(-c4cccc(C)c4)n3)C2=O)cc1 (stereo unspecified) | 2 | 2 | 0 | 99* | . | 5
Clc1cccc(Cc2c(-c3cccc(Br)c3)nc3ccc(Cl)cn23)c1 | . | 3 | -2 | . | . | -18
COc1ccc(C(=O)N2c3ccccc3C(=O)OC2c2ccc3c(c2)OCO3)cc1 (stereo unspecified) | -10 | -1 | . | 3 | -9 | 21*
COc1ccc(NC(=O)N(C)C[C@@H]2Oc3ccc(NS(=O)(=O)c4ccc(OC)cc4)cc3CC(=O)N([C@H](C)CO)C[C@@H]2C)cc1 | . | -4 | 1 | . | -11 | .
Oc1c(Br)cc(Br)c(/C=N/n2c(-c3ccccc3)n[nH]c2=S)c1Br | 8 | -3 | 2 | 85* | 0 | -80
CO[C@@H]1CN(C)C(=O)c2cc(NC(=O)C3CC3)ccc2OC[C@H](C)NC[C@H]1C | . | 0 | -6 | . | -5 | .
CC1(NC(=S)Nc2ccc(NC(=S)NC3(C)CCS(=O)(=O)C3)cc2)CCS(=O)(=O)C1 (stereo unspecified) | -1 | 2 | 0 | 55 | . | 10
COc1c(Cl)cc(C(=O)NN)cc1Cl | -4 | . | -2 | 89* | -8 | -5
Cc1oc(-c2ccc(Cl)cc2)nc1CN1CCCC(C(=O)NCc2cccnc2)C1 (stereo unspecified) | -2 | -6 | . | -2 | 5 | -14
COc1cc2c(cc1OC)C1Cc3ccc(OC)c(OC)c3CN1CC2 (stereo unspecified) | -5 | 2 | . | -29 | 8 | 2
Fc1ccc(N2CCN(C(=S)NCC3CCCO3)CC2)cc1 (stereo unspecified) | 1 | . | -2 | 99* | 0 | 1
OCc1ccccc1-c1ccc2nncn2c1 | 1 | 8 | 2 | . | . | 0
Cc1nn(Cc2ccc(C(=O)NN)cc2)c(C)c1Cl | -4 | . | 1 | . | 4 | -2
CCCOc1ccc(C(=O)CCN2CCCCC2)cc1 | 1 | 14 | . | 7 | -10 | -11
C[C@@H]1CCCCO[C@@H](CN(C)S(=O)(=O)c2ccc(F)cc2)[C@H](C)CN([C@@H](C)CO)C(=O)c2cc(NC(=O)C3CCCCC3)ccc2O1 | . | -3 | -2 | . | -1 | .
N#C[C@@H]1[C@@H](c2ccccc2-c2ccccc2F)[C@H](CO)N1C(=O)C1CCOCC1 | . | . | 4 | . | . | .
O=C(O)CSc1cc(NS(=O)(=O)c2ccc(Cl)cc2)c2ccccc2c1O | -15 | 6 | 5 | 8 | 48* | -7
COc1ccc(-n2c(=S)[nH]c3cc(C(=O)NCCCN4CCOCC4)ccc3c2=O)cc1 | 11 | -1 | 6 | 18 | . | 5
Cc1ccc(C)c(NC(NC(=O)c2cccnc2)C(Cl)(Cl)Cl)c1 (stereo unspecified) | -5 | . | . | -9 | 2 | 13
CC(C)Cn1c(N)c(C=O)c(=O)n(C)c1=O | -2 | -9 | 1 | 100* | 2 | 4
O=C(NNC(=S)Nc1ccc(Cl)c(Cl)c1)c1cccc([N+](=O)[O-])c1 | -16 | 1 | 3 | 98* | . | -5

Screens from PubChem.
